Results on 24 compounds are retold here after PubChem BioAssay (Tox21).

Test [1] concerns the target Progesterone receptor (Homo sapiens) (UniProt P06401). Description: qHTS assay to identify small molecule antagonists of the progesterone receptor (PR) signaling pathway (AID 1346795; active = well fitted inhibition curve with a large enough effect in the signal ratio in the repeat runs, not every such curve was filed as active; the % refers to the signal ratio; note: potency is the fitted concentration of half-maximal effect). A digest of the protocol: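 Read-out is fluorescence from the LiveBLAzer B/G FRET substrate, cleaved by a UAS-controlled beta-lactamase in PR-UAS-bla HEK293T cells after 16 hr exposure to compound plus 1 nM promegestone (final), followed by 2 hr at room temperature.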
For orientation: qHTS replaces the single test concentration by a dilution series.

Test [2] can be described thus: qHTS assay to identify small molecule antagonists of the progesterone receptor (PR) signaling pathway - cell viability counter screen (AID 1346798). Note: nearly all actives have a fitted effect of over 50% in size. Note: potency is the fitted concentration of half-maximal effect. A digest of the protocol:
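HEK293T PR-UAS-bla, 2% charcoal-stripped FBS; 4 hr pre-plate; cpd + R5020, 16 h 37C; LiveBLAzer read first; then CellTiter-Glo 30 min RT, luminescence.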

The nature of test [3]: qHTS assay to identify small molecule agonists of the progesterone receptor (PR) signaling pathway - cell viability counter screen (AID 1346799; calls by dose curve; note: nearly all actives have a fitted effect of over 45% in size; note: potency is the fitted concentration of half-maximal effect). A digest of the protocol:
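Luminescence from CellTiter-Glo, added after the beta-lactamase FRET read in the same wells, gave cytotoxicity in PR-UAS-bla HEK293T cells treated with compounds for 16 hr at 37C.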

The nature of test [4]: qHTS assay to identify small molecule agonists of the TGF-beta/Smad signaling pathway (AID 1346859; active = well fitted activation curve with a large enough effect in the signal ratio in the repeat runs, not every such curve was filed as active; the % refers to the signal ratio; note: series mostly up to about 77 µM). The gist of the method: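 SBE-bla HEK 293T, 4,000 cells/well, plated o/n; cpd in DMSO, 5 hr, 37 C/5% CO2; B/G FRET substrate 2 hr RT; ex 405, em 460/530 nm.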
Test [5] has as its target Thyrotropin-releasing hormone receptor (Homo sapiens) (UniProt P34981). Nature of the test: qHTS assay to identify small molecule antagonists of the thyrotropin-releasing hormone receptor (TRHR) signaling pathway (AID 1346877; active = well fitted inhibition curve with a large enough effect in the repeat runs, not every such curve was filed as active; note: potency is the fitted concentration of half-maximal effect; for activity, negative = inhibition: series mostly up to about 51 µM). The gist of the method: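 Kinetic fluorescence (3 min, 1 s resolution) following stimulation with TRH at 1 nM final; HEK293 cells bearing human TRHR; 5 min compound preincubation at RT; concentration-response over 15 points, triplicates.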

Test [6] shares this target. Nature of the test: qHTS assay to identify small molecule agonists of the thyrotropin-releasing hormone receptor (TRHR) signaling pathway (AID 1346891; calls by dose curve; note: series mostly up to about 58 µM). A digest of the protocol:
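Intracellular calcium rise, read as fluorescence every second for 3 min, served as the agonist signal in dye-loaded HEK293 cells expressing TRHR; each compound ran at 15 concentrations in triplicate.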

Test [7] in a line: Human pregnane X receptor (PXR) small molecule agonists, qHTS cell viability counter screen (AID 1346977). Note: nearly all actives have a fitted effect of over 50% in size. Note: potency is the fitted concentration of half-maximal effect. A digest of the protocol:
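PXR-Luc HepG2, 2,000 cells/well, 5% charcoal-stripped FBS; 5hr settle; cpd 24hr, 37C/5% CO2; CellTiter-Fluor at 23hr, read 1hr later (fluorescence).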

Test [8] in a line: qHTS assay to identify small molecule antagonists of the TGF-beta/Smad signaling pathway - cell viability counter screen (AID 1346824). Note: nearly all actives have a fitted effect of over 50% in size. A digest of the protocol:
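SBE-bla HEK 293T cells were plated overnight at 37 C, then given compounds in DMSO plus TGF-beta1 (added as 0.25 ng/mL solution) for 5 hr. After the bla read, CellTiter-Glo was added to the same wells and luminescence read after 30 min at room temperature.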

Test [9] in a line: qHTS assay to identify small molecule agonists of the TGF-beta/Smad signaling pathway - cell viability counter screen (AID 1346829). Note: nearly all actives have a fitted effect of over 45% in size. Note: potency is the fitted concentration of half-maximal effect. The gist of the method:
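Same-well cytotoxicity: CellTiter-Glo added after the 2 hr room-temperature beta-lactamase substrate step, luminescence measured 30 min later; cells had 5 hr of compound at 37 C.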

Test [10] in a line: Caspase-3/7 induction in HepG2 cells by small molecules, qHTS assay (AID 1346978). Note: nearly all actives have a fitted effect of over 15% in size. Note: potency is the fitted concentration of half-maximal effect. The gist of the method: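 Wild-type HepG2 cells (2,000/well) were settled 5 h at 37 C, 5% CO2, then exposed to compounds in DMSO for 17 h. Caspase-3/7 activity was read by luminescence 30 min after adding Caspase-Glo 3/7 reagent at room temperature.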

Values joined by “and” are separate entries in the source; they are usually repeats but may differ in a detail not shown here. Equal entries are not always repeated. Records with an inconclusive call do not appear. More than one record can exist for a structure, and the calls need not agree. Active and inactive are the calls of the source. Unless noted, calls come from the whole dose curve; as a rule, active = well fitted curve in the direction sought with a large enough effect in the repeat runs; inconclusive = weak or mixed curves; inactive = no such curve, though single readings can be large; an effect the other way counts as inactive or inconclusive.
% is set by controls: 0 for no effect and ±100 for the full control effect.

Chain of Thyrotropin-releasing hormone receptor (Homo sapiens) (P34981 whole entry, looked up): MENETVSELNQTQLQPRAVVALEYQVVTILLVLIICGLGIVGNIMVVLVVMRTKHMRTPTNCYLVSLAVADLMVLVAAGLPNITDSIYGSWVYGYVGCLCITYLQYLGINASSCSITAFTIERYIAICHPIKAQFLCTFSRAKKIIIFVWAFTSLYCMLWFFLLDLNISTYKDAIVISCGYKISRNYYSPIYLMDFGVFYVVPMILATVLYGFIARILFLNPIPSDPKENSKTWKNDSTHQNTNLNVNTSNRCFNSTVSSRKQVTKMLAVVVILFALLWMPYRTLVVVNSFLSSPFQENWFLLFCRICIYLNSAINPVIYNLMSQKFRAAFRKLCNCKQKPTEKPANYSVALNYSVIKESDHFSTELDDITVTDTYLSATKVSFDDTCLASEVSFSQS
Chain of Progesterone receptor (Homo sapiens) (P06401 whole entry, looked up): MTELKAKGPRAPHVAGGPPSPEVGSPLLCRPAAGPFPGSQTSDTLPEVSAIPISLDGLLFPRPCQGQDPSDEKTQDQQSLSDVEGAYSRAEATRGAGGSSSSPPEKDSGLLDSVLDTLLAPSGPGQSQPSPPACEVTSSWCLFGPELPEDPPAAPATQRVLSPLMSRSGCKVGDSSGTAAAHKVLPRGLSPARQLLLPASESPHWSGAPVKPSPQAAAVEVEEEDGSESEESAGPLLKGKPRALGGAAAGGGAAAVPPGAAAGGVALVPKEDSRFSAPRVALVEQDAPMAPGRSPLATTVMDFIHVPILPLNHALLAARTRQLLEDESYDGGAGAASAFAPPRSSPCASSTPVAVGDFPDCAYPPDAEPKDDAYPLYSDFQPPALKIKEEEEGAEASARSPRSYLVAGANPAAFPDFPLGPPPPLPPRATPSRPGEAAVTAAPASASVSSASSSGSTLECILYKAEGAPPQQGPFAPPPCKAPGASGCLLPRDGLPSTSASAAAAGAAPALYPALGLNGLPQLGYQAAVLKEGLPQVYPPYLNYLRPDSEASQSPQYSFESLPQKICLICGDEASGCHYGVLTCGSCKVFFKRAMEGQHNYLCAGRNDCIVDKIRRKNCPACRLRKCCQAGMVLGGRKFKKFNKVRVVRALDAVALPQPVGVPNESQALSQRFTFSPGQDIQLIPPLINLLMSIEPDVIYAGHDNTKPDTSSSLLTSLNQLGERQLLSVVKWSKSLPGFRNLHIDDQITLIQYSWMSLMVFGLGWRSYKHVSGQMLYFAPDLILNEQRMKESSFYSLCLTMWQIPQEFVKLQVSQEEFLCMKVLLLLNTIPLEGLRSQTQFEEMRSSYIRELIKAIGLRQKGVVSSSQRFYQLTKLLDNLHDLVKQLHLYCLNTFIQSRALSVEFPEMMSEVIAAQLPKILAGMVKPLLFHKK

On to `CCCCCCCCCCCCCCCC[N+](C)(C)CCN(Cc1ccc(OC)cc1)c1ncccn1`, for which the Potency entry in test [1], in [4], in test [5] and in [6] was “inactive” in each case. The Potency is 29.8 µM (active) in test [2], 21.1 µM (active) in test [3] and 29.8 µM (active) in test [7].
Turning to `CN(C)CCCOC1(Cc2ccccc2)CCCCCC1`, the Potency result in test [1], in test [2], in test [8], in test [9], in test [4] and in test [5] was “inactive” each time. The Potency result in [6] and in test [10] was “inactive” throughout.
For the compound `ON=C1CCCC1`, the Potency entry in test [1], in test [2], in test [9], in test [4], in test [5] and in test [6] was “inactive” in each case. In addition, the Potency result in [7] and in test [10] was “inactive” throughout. The Potency in test [3] was 63.3 µM (active).
Regarding `Cc1cccc(N(C)C(=S)Oc2ccc3c(c2)C2CCC3C2)c1` (configuration not stated), the Potency in test [1] was 15 µM (active). In addition, the Potency result in test [3], in test [8], in test [9], in test [4], in [5] and in test [6] was “inactive” each time. In addition, the Potency entry in test [7] and in test [10] was “inactive” each time.
On to `CCCCCCCCCCC=O`, for which the Potency entry in [1], in test [2], in test [3], in test [9], in test [4] and in test [5] was “inactive” throughout. In addition, the Potency entry in test [6], in test [7] and in [10] was “inactive” in each case.
Consider `CCCCCCCCOc1ccccc1C(=O)Nc1ccc(C(=O)OCC[N+](C)(CC)CC)cc1`, for which the Potency entry in [1], in test [8], in test [9], in test [4], in test [5] and in [6] was “inactive” in each case. Besides, the Potency result in [7] was “inactive”. In [2], the Potency was 29.8 µM (active).
Take `CCCCCOc1ccccc1/C(=C\SC)n1ccnc1`: the results for the Potency in test [1], in test [3] and in test [7] were 3.76 µM (active), 7.5 µM (active) and 23.7 µM (active), respectively. In addition, the Potency result in test [8], in [9], in test [4], in test [5], in [6] and in [10] was “inactive” throughout.
For `Cc1ccc(O)c2ncccc12`, the results for the Potency in [1], in test [5] and in [7] were 7.5 µM (active), 5.23 µM (active) and 5.96 µM (active), respectively. For the same compound, the Potency result in test [2], in [8], in test [9], in [4] and in test [6] was “inactive” in each case.
With `CCCCCCCC(=O)[O-].CCCCCCCC(=O)[O-].[Zn+2]`, the Potency result in [1], in test [2], in test [3], in test [9], in [4] and in test [7] was “inactive” in each case. In addition, the Potency entry in test [10] was “inactive”.
Regarding `CC(C)(C)NC(=O)[C@@H]1C[C@@H]2CCCC[C@@H]2CN1C[C@@H](O)[C@H](Cc1ccccc1)NC(=O)[C@H](CC(N)=O)NC(=O)c1ccc2ccccc2n1`, the Potency is 49.2 µM (active) in test [1]; 55.2 µM (active) in test [2]; 39.1 µM (active) in test [3]; 19.6 µM (active) in test [7]; 69.5 µM (active) in [10].
For the compound `CC(C)CCCCCCCCCCCCCCC(=O)O`, the Potency entry in test [1], in [2], in test [8], in test [9], in [4] and in test [5] was “inactive” in each case. Moreover, the Potency result in [6], in [7] and in test [10] was “inactive” throughout.
For `C[n+]1cc2c3c(ccc2c2ccc4cc5c(cc4c21)OCO5)OCO3`, the Potency in test [1] is 2.59 µM (active); in [2] it was 3.66 µM (active); in test [3] it was 3.26 µM (active); in test [9], 6.57 µM (active); in test [7] it was 2.91 µM (active); in test [10], 3.66 µM (active). The activity, negative = inhibition in test [5] is 3.07% [at 10.5 µM] (inactive). The activation in test [6] was 2.25% [at 11.8 µM] (inactive).
For the compound `C1CCCC1`, the Potency result in test [1], in test [3], in [8], in test [9], in test [4] and in test [5] was “inactive” in each case. Besides, the Potency entry in test [6], in test [7] and in [10] was “inactive” in each case.
For `Nc1c(Cl)cc(Cl)cc1Cl`, the Potency entry in test [1], in [2], in test [3], in [9], in test [4] and in test [5] was “inactive” each time. Moreover, the Potency entry in [6], in [7] and in test [10] was “inactive” each time.
For `CC1=C(/C=C/C(C)=C/C=C/C(C)=C/C=O)C(C)(C)CCC1`, the Potency in test [1] was 54.2 µM (active); in test [2] it was 68.2 µM (active); in [3] it was 60.8 µM (active); in [7] it was 60.8 µM (active). Also, the Potency entry in [4], in [5] and in test [6] was “inactive” in each case.
On to `NNc1nc(-c2ccc(N)cc2)cs1`, for which the Potency result in test [1], in test [2], in [9], in test [4] and in test [10] was “inactive” each time.
For the compound `NC(=O)NS(=O)(=O)c1ccc(N)cc1`, the Potency entry in test [1], in [3], in test [8], in test [9], in test [4] and in test [5] was “inactive” throughout. The Potency result in test [6], in [7] and in [10] was “inactive” each time.
Consider `COC(=O)c1cc(Cl)ccc1OC`, for which the Potency entry in test [1], in test [3], in test [8], in [9], in test [4] and in [5] was “inactive” in each case. The Potency entry in test [6], in test [7] and in [10] was “inactive” in each case.
In the case of `Cc1cc(CCN2CCN(c3nsc4ccccc34)CC2)cc2c1NC(=O)CC2(C)C`, the Potency in test [1] was 19.3 µM (active); in test [2], 30.6 µM (active); in [3], 27.3 µM (active); in test [7], 27.3 µM (active). In addition, in test [10], the Potency result is “inactive”.
As for `CCOC(=O)O[C@]1(C(=O)OCCl)CC[C@H]2[C@@H]3CCC4=CC(=O)C=C[C@]4(C)[C@H]3[C@@H](O)C[C@@]21C`, the Potency result in test [1], in test [2], in test [9], in [5], in test [6] and in [7] was “inactive” in each case. The Potency result in test [10] is “inactive”.
As to `Oc1ccc2cc(SSc3ccc4cc(O)ccc4c3)ccc2c1`, the Potency in test [1] is 30.7 µM (active) and 48.6 µM (active). The Potency result in [2], in [9], in test [4], in test [5], in test [6] and in [7] was “inactive” each time. Also, the Potency entry in test [10] was “inactive”.
Consider `O=C1CCCCCN1SSN1CCCCCC1=O`, for which the Potency entry in test [1], in test [2], in test [4], in test [5], in test [6] and in test [7] was “inactive” throughout. The Potency result in test [10] is “inactive”.
Turning to `Clc1ccccc1C(c1ccccc1)(c1ccccc1)n1ccnc1`, the Potency in test [1] was 9.44 µM (active); in [2], 5.45 µM (active) and 29.8 µM (active); in test [3], 7.7 µM (active); in test [9], 34.7 µM (active) and inactive; in test [7] it was 17.2 µM (active). The Potency result in [5], in [6] and in [10] was “inactive” in each case.
With `CCC(Cl)C(Cl)C(Cl)CC(Cl)C(Cl)C(C)Cl` (configuration not stated), the Potency in [1] was 17.2 µM (active). Moreover, the Potency entry in test [2], in [9], in [4], in test [5], in test [6] and in test [7] was “inactive” in each case. For the same compound, the Potency entry in test [10] is “inactive”.
